# Experimental data reported in the supplement of paper PMC10338343.
# ± gives the standard deviation.
# Tested on: MILI (PIWIL2) piRISC loaded with L1MC piRNA (26 nt)
# Test: pre-steady-state target cleavage rate (min^-1); guide: L1MC piRNA 5'p-UAACUAAAUACUAUGCAAGCUGUAGG; MIWI and MILI are mouse PIWI proteins and EfPiwi is from a freshwater sponge; tags in brackets are library labels; higher = faster piRNA-guided slicing of the target
# Conditions: auxiliary factor: 500 nM mouse GTSF1
# Protocol: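 Cleave-'n-Seq: a library of target RNAs (target site embedded in constant flanks, ACAGCATTCCGCGTTAGTGATATCCG... 5' flank; DNA-blocked outside the site) at 0.1 nM was incubated with 1 nM active mouse MILI or MIWI piRISC (synthetic 5'-monophosphorylated piRNA guide) with or without 500 nM mouse GTSF1 at 33 °C for 1 min to 16 h. Uncleaved targets were sequenced and normalised to non-target controls, and the pooled three trials were fitted to a burst-and-steady-state model to give the pre-steady-state cleavage rate (min^-1; k3 is constrained to at most 1e-4). Sequence is the target site only; target names encode pairing extent (gX:gY) and contiguous / 1-mismatch / 2-mismatch / bulge geometry. Fits with R² ≤ 0 are excluded.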
row,Sequence,pre-steady-state target cleavage rate
1,UCCUCCUACAGCUUGCCAUAGUAUUUAGUUA,0.173 ± 0.026
2,UCCUGCUACCGCUUGCAUAGUAUUUAGUUA,0.368 ± 0.035
3,UCCUGGUACAGCUUACAUAGUAUUUAGUUA,0.213 ± 0.02
4,UCCUGGAACAGCUUGCAUAGUAUAAAGUUA,0.196 ± 0.029
5,UCCUGGAUGUCGAAGCAUAGUAUUUAGUCA,0.0245 ± 0.0057
6,UCCUGGAUCAGCUUGCAUAGUUUUUAGUAA,0.0337 ± 0.0089
7,UCCUGGUACAGCUAGCAUAGUAUUUACAAA,0.0365 ± 0.012
8,UCCUGCUACAGCUUGCAUAGAUAUUUAGUUA,0.0121 ± 0.005
9,UCCUGCUACAGGCUUGCAUAGUAUUUAGUUA,0.241 ± 0.014
10,UCCUCCUACAGCUUGCAUAGUAUUUAGUUA [g2:g26:cont:t1A],0.344 ± 0.02
11,UCCUCCUACAGGUUGCAUAGUAAUUAGUUA,0.205 ± 0.018
12,UCCUGGAACAGCUUGCAUAGAUUUUAGUAA,0.0259 ± 0.0091
13,UCCUGGAUCAGGUUGCUUAGUAUUUAGUUA,0.189 ± 0.011
14,UCCUGGAUCAGCUUGACAUAGUAUUUAGUUA,0.171 ± 0.019
15,UCCUGGUACAGCUUGCAUAGUAUUUAGGUUA,0.163 ± 0.044
16,UCCUGGAUGUGCUAGCAUAGUAUUUACUUA,0.0865 ± 0.019
17,UCCUGGAACAGCUUGCAUUGUAAUUAGUUA,0.184 ± 0.023
18,UCCUGGAUGUGCUUGCAUAGUAUUUACAAA,0.00913 ± 0.0046
19,UCCUGGUACAGCUUGGAAAGUAUUUAGUUA,0.111 ± 0.014
20,UCCUGCUACAGCUUGCUAGUAUUUAGUUA,0.0195 ± 0.0079
21,UCCUGGAUGAGCUUCCAUAGUAUUUAGUAA,0.0143 ± 0.0073
22,UCCUGGAACACGUUGCAUAGUAUUUUCAAA,0.0973 ± 0.026
23,UCCUCCUACAGCUUGCAUAGUAUUAACAAA,0.11 ± 0.023
24,UCCUCCUUGUGCUUGCAUAGUAUUUAGUAA,0.147 ± 0.021

# Same assay, conditions: auxiliary factor: none (no GTSF1)
row,Sequence,pre-steady-state target cleavage rate
1,UCCUCCUACAGCUUGCCAUAGUAUUUAGUUA,0.00264 ± 0.0026
2,UCCUGCUACCGCUUGCAUAGUAUUUAGUUA,0.0103 ± 0.0044
3,UCCUGGUACAGCUUACAUAGUAUUUAGUUA,0.00894 ± 0.0027
4,UCCUGGAUGUCGAAGCAUAGUAUUUAGUCA,0.00315 ± 0.0019
5,UCCUGCUACAGCUUGCAUAGAUAUUUAGUUA,0.00419 ± 0.0019
6,UCCUGCUACAGGCUUGCAUAGUAUUUAGUUA,0.0112 ± 0.0031
7,UCCUCCUACAGCUUGCAUAGUAUUUAGUUA [g2:g26:cont:t1A],0.0103 ± 0.003
8,UCCUCCUACAGGUUGCAUAGUAAUUAGUUA,0.00589 ± 0.0017
9,UCCUGGAUCAGGUUGCUUAGUAUUUAGUUA,0.00878 ± 0.0023
10,UCCUGGAUCAGCUUGACAUAGUAUUUAGUUA,0.00343 ± 0.0024
11,UCCUGGUACAGCUUGCAUAGUAUUUAGGUUA,0.00633 ± 0.0032
12,UCCUGGAACAGCUUGCAUUGUAAUUAGUUA,0.00389 ± 0.0028
13,UCCUGGUACAGCUUGGAAAGUAUUUAGUUA,0.00903 ± 0.0035
14,UCCUGCUACAGCUUGCUAGUAUUUAGUUA,0.00519 ± 0.002
15,UCCUCCUUGUGCUUGCAUAGUAUUUAGUAA,0.0033 ± 0.0024
